Screens deposited in PubChem by National Center for Advancing Translational Sciences (NCATS).
Compounds with a hit are over-represented: about 1.2% of the library has one in this group of screens.
PKM2 act: qHTS Assay for Activators of Human Muscle isoform 2 Pyruvate Kinase. 0.34% of 260,000 active. Potency, µM (top dose mostly 57.5 µM), most hits filed as activators. Pyruvate kinase PKM (Homo sapiens), P14618. purified PKM2, Kinase-Glo ATP luminescence, activation; response scale: 0% is enzyme alone, no compound; note: nearly all actives have a fitted effect of over 55% in size
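hPK-M2, >95% pure; 0.1 mM ADP / 0.5 mM PEP final; imidazole pH7.2 buffer w/ 7 mM MgCl2, 50 mM KCl; 1 h RT; Kinase-Glo lum. Intermediate enzyme activity for dual inhibitor/activator qHTS.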
aGal spleen mod: qHTS Assay for Inhibitors and Activators of Human alpha-Galactosidase From Spleen Homogenate. Potency, µM (highest dose often 80 µM), usual class: inhibitors. Alpha-galactosidase A (Homo sapiens), P06280. human spleen homogenate, 4MU-alpha-Gal fluorescence, 40 min. 0.008% of 240,000 active. AID 2107, 2009
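qHTS titration in buffer at pH 5.0. Alpha-galactosidase activity in spleen homogenate was measured via 4-methylumbelliferone release from 1 mM fluorogenic substrate after 40 min at 37C and a pH 10 stop. AC50 came from Hill fits of control-normalized data.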
GLA inh pH 4.5: qHTS Assay for Inhibitors of Human alpha-Galactosidase at pH 4.5; purified enzyme, 4-MU-alpha-Gal fluorescence, pH 4.5; AID 1467, 2008; activity change, negative = inhibition, % at 105 µM; Alpha-galactosidase A (Homo sapiens), P06280; 230,000 tested, under 10 active
Target sequence (P06280 whole entry, looked up): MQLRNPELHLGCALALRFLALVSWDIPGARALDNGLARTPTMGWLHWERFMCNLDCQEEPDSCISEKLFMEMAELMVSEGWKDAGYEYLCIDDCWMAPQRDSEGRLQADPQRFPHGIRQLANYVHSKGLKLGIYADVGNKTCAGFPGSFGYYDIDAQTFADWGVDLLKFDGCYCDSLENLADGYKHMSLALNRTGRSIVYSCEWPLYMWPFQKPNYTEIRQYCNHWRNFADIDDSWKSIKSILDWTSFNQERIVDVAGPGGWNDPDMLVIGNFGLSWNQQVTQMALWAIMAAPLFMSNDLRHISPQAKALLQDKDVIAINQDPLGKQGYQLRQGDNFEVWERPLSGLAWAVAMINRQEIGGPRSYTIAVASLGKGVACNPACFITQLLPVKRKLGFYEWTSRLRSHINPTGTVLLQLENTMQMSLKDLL
HTT ATP protect: qHTS Multiplex Assay to Identify Dual Action Probes in a Cell Model of Huntington: Cytoprotection (ATP); PC12 HTT-Q103 induced, cytoprotection, ATP luminescence, 40 h; Potency, µM (series often up to 56.4 µM), hits mostly activators; 0.14% of 230,000 active; note: nearly all actives have a fitted effect of over 45% in size
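PC12 cells stably carrying ecdysone-inducible Htt exon 1 (Q103)–GFP were induced with 100 nM tebufenozide (final) alongside library compounds in a dose series. Cytoprotection was scored as retained ATP by ATPlite luminescence.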
HttQ103 aggreg: qHTS Multiplex Assay to Identify Dual Action Probes in a Cell Model of Huntington: Aggregate Formation (GFP) | 1.1% of 220,000 active | Potency, µM (highest dose often 46.1 µM), most hits filed as inhibitors | PC12 HttQ103-GFP aggregates, Acumen cytometry, 40 h | AID 1688, 2009; note: nearly all actives have a fitted effect of over 60% in size
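PC12/HTTQ103-GFP, ecdysone-inducible; teb 100 nM; cpd qHTS titration; GFP aggregates read on laser cytometer, Ex 488/Em 500-530 nm.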
Large screens that a line does not name were inactive. Calls come from the whole dose curve; as a rule, active = well fitted curve in the direction sought with a large enough effect; inconclusive = small, poorly fitted or top-dose-only effect, or another doubt; inactive = no such curve, though single readings can be large; an effect the other way counts as inactive or inconclusive.

CCc1ccc2c(c1)N(C[C@H](C)CN(C)C)c1ccccc1S2	none (no result: PKM2 act, aGal spleen mod, GLA inh pH 4.5)
CC1C/C(=C\c2cccnc2)C(=O)/C(=C/c2cccnc2)C1 (configuration not stated)	HttQ103 aggreg 3.55µM
COc1ncc2nc(C)c(=O)n(C[C@H]3CCCO3)c2n1	none (no result: PKM2 act, GLA inh pH 4.5, HttQ103 aggreg)
CCc1ccccc1N(CC)C(=O)CCc1nc(-c2ccc(C)cc2)no1	HttQ103 aggreg 10µM
CN1/C(=C\C(=O)c2cccs2)Sc2ccccc21	HttQ103 aggreg 16µM
Cc1ccccc1NC(=O)CCC(=O)N/N=C/c1cc([N+](=O)[O-])ccc1O	HttQ103 aggreg 12.6µM (no result: HTT ATP protect)
Cc1ccccc1OCc1nc2ccccc2c(=O)n1/N=C/c1ccco1	HttQ103 aggreg 22µM
COC(=O)c1ccc(C(NC(=O)OCc2ccccc2)/C(F)=C/[C@@H](C)C(=O)NCCc2c[nH]c3ccc(OC)cc23)cc1 (some centres not stated)	none (no result: HttQ103 aggreg)
COc1cccc(-c2nnc(NC(=O)c3ccc(S(=O)(=O)N4CC(C)OC(C)C4)cc3)o2)c1 (configuration not stated)	HttQ103 aggreg 3.98µM
Nc1nc(-c2ccc3ccccc3c2)cc(-c2cc(-c3ccc4ccccc4c3)nc(N)n2)n1	none (no result: PKM2 act, aGal spleen mod, GLA inh pH 4.5, HttQ103 aggreg)
N#CC1=C(N)Oc2cc(O)ccc2C1c1ccncc1 (configuration not stated)	PKM2 act 20µM
C[C@H](N)C1CCC(C(=O)Nc2ccncc2)CC1 (some centres not stated)	none (no result: PKM2 act, aGal spleen mod, GLA inh pH 4.5, HttQ103 aggreg)
CC12CCC=CC1C(c1ccc(/C=C/c3ccccc3)cc1F)N(Cc1ccccc1)C2=O (configuration not stated)	none (no result: PKM2 act, GLA inh pH 4.5, HTT ATP protect, HttQ103 aggreg)
Cc1ccc(Sc2c(C=O)c3ccccc3n2C)cc1	HttQ103 aggreg 10µM
O=C(CSc1c2c(nc3ccccc13)CCCC2)NCc1ccco1	HTT ATP protect inconclusive, HttQ103 aggreg 13µM
COc1ccc([C@]23Cc4ccccc4C(O2)C2=C(O3)C(=O)c3ccccc3C2=O)cc1	none (no result: aGal spleen mod, GLA inh pH 4.5, HTT ATP protect, HttQ103 aggreg)
CCn1c(NCc2cc(OC)ccc2OC)nc2ccccc21	none
N[C@@H](CNO)C(=O)O	none (no result: PKM2 act, aGal spleen mod, GLA inh pH 4.5, HttQ103 aggreg)
COc1ccc(CN(C)CC(=O)Nc2ccccc2-c2ccccc2)c(OC)c1	HttQ103 aggreg 20µM
COC(=O)C1=C(N)Oc2cc(C)n(C)c(=O)c2C1c1ccc(Cl)cc1 (configuration not stated)	HttQ103 aggreg 11.2µM
CN(C)S(=O)(=O)N1CCN(CC(O)COc2ccc3cc(Br)ccc3c2)CC1 (configuration not stated)	HttQ103 aggreg 11µM
Cc1ccc(NC(=S)NCCC(c2ccccc2)c2ccccc2)c(C)c1	HttQ103 aggreg 13µM
CSc1ccc(S(=O)(=O)N2CCN(Cc3ccc4c(c3)OCO4)CC2)cc1	PKM2 act 7.9µM
O=C(CCc1ccc(S(=O)(=O)NCCc2ccccc2)cc1)N1CCN(Cc2ccc3c(c2)OCO3)CC1	none
Cc1cccc(C(=O)Nc2cccc3cccnc23)c1	none (no result: aGal spleen mod, GLA inh pH 4.5, HTT ATP protect, HttQ103 aggreg)
O=C(c1ccc(NS(=O)(=O)c2ccccc2)cc1)N1CCN(Cc2ccc3c(c2)OCO3)CC1	PKM2 act 13µM
CN(C)S(=O)(=O)c1ccc(C(=O)Nc2nnc(-c3cccs3)o2)cc1	HttQ103 aggreg inconclusive
C=CCNC(=O)c1cc([N+](=O)[O-])cc2c(=O)[nH]c(Nc3ccc(Cl)c(Cl)c3)nc12	none (no result: HttQ103 aggreg)
CCc1ccccc1NS(=O)(=O)c1cc2c(cc1C)n(C)c(=O)c(=O)n2C	PKM2 act 3.98µM (no result: aGal spleen mod, GLA inh pH 4.5, HTT ATP protect, HttQ103 aggreg)
COc1ccccc1C(=O)NCC(=O)OC(C)C(=O)NC(=O)NC1CCCCC1 (configuration not stated)	none
N#C/C(=C\c1cccc(Cl)c1)C(=O)c1ccccc1	PKM2 act 20µM
COc1ccc(C(=O)/C=C/C(=O)N(CC(=O)NCCC(C)C)Cc2cccs2)c(O)c1	PKM2 act 22µM
CS(=O)(=O)N(CC(=O)NC1CCCCC1)Cc1ccc(F)cc1	none
CC(=O)N[C@H](C(=O)O)C(C)(C)SN=O	none (no result: PKM2 act, HTT ATP protect, HttQ103 aggreg)
O=C(Nc1cccc(O)c1)c1cccc(S(=O)(=O)N2CCCC2)c1	HTT ATP protect 2.8µM
Cc1cccc(N2CCN(C(=O)c3ccc(CS(=O)(=O)c4ccccc4C)o3)CC2C)c1 (configuration not stated)	HttQ103 aggreg 22µM
COC(=O)C1=C(C(=O)OC)[C@@H]2N(C)c3ccc(OC)cc3[C@@]23C[C@@H](C(=O)OC)N(S(=O)(=O)c2cccs2)C3=N1	none (no result: HttQ103 aggreg)
CCCCOc1ncnc2c1[nH]c1ccccc12	HttQ103 aggreg 4µM
COc1ccc(C2C3=C(CC(c4ccco4)CC3=O)Nc3ccccc3N2C(C)=O)cc1 (configuration not stated)	none
COc1ccc(CCNCc2csc3nc4ccccc4n23)cc1OC	HttQ103 aggreg 7.1µM
O=C(OCc1cccc(F)c1)c1ccc2c(c1)-c1ccccc1C2=O	none
Cc1ccc(N(C(=O)CNC(=O)c2ccco2)C(C(=O)NC2CCCCC2)c2cccnc2)cc1C (configuration not stated)	none (no result: aGal spleen mod, GLA inh pH 4.5, HTT ATP protect, HttQ103 aggreg)
O=C(N/N=C/c1ccccc1[N+](=O)[O-])c1ccc2c(c1)OCCO2	none
C[C@H](CN1c2ccccc2Sc2cccnc21)N(C)C	none (no result: PKM2 act, aGal spleen mod, GLA inh pH 4.5)
O=C(O)c1ccccc1-c1c2cc(Br)c(=O)c(Br)c-2oc2c(Br)c(O)c(Br)cc12	HttQ103 aggreg 10µM (no result: PKM2 act, GLA inh pH 4.5)
Cn1c(=O)oc2cc(S(=O)(=O)Nc3cccc(F)c3)ccc21	PKM2 act 13µM
CCN(CC)c1ccc2cc(-c3nnc(-c4ccncc4)o3)c(=O)oc2c1	HttQ103 aggreg 2.5µM
Fc1ccc(N2CCN(c3nc(CN4CCOCC4)nc4scc(-c5ccccc5)c34)CC2)cc1	GLA inh pH 4.5 inconclusive, HttQ103 aggreg 17.8µM
CCOC(=O)c1c(-c2cccs2)csc1NC(=O)c1ccncc1	none
O=C(CSc1ncn[nH]1)Nc1ccc([N+](=O)[O-])cc1Br	PKM2 act 7.1µM (no result: HTT ATP protect)
c1ccc(COC[C@@H]2CO2)cc1	none (no result: PKM2 act, GLA inh pH 4.5, HTT ATP protect, HttQ103 aggreg)
CCCCN1C(=O)/C(=C/C=C2\N(C)c3ccccc3C2(C)C)SC1=S	aGal spleen mod inconclusive, HttQ103 aggreg 13µM
Cc1cnc(C(=O)Nc2cccc3cccnc23)cn1	HttQ103 aggreg 0.891µM
COc1ccc(CNC(=O)Cn2cnc3c(=O)n(C)c(=O)n(C)c32)cc1	HttQ103 aggreg 0.631µM
CSc1cccc(NC(=O)/C=C/c2cccc(Cl)c2)c1	HttQ103 aggreg 16µM (no result: HTT ATP protect)
